A selection: hits, their analogues and other compounds. The true share with any hit is near 19%.
TDP1 cell CPT: DT40-hTDP1 cell growth loss with CPT; chicken DT40 Tdp1-/-;hTDP1 cells + 20 nM CPT, ATP luminescence, 48 h; Potency, µM (highest dose often 46.2 µM), inactives show at the top dose activity change, negative = growth inhibition, usual class: inhibitors; 420,000 tested, 12% active; also: potency is read from the fitted curve at half-maximal effect; nearly all actives have a fitted effect of over 55% in size
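Chicken DT40 Tdp1-/- cells stably complemented with human TDP1 were seeded at 400 cells/well in medium containing 20 nM camptothecin, exposed to pin-transferred compounds, and grown at 37 °C for at least 48 hr. Viability was read as ATP luminescence.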
ELG1 DNA repair: ELG1-dependent DNA repair inhibition; HEK293T ELG1-luciferase reporter, luminescence, 16 h; DNA damage induced by 5-fluorouridine; Potency, µM (titrated, usually from 46.1 µM), for inactives: at the highest dose activity change, negative = inhibition, hits mostly inhibitors; 330,000 tested, 2.3% active; AID 504467; also: potency is read from the fitted curve at half-maximal effect; nearly all actives have a fitted effect of over 55% in size
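HEK293T cells expressing luciferase-tagged ELG1 (2,000/well) received 5-Fluorouridine plus compound or DMSO for 16 hr at 37 °C. Luciferase was read by ONE-Glo luminescence after 30 min at room temperature.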
TDP1 block: blocks human tyrosyl-DNA phosphodiesterase 1 | recombinant TDP1, AlphaScreen DNA substrate cleavage | Potency, µM (titrated, usually from 130 µM), for inactives: top-dose activity change, negative = inhibition, hits mostly inhibitors | AID 485290 | 350,000 tested, 0.28% active | Q9NUW8; also: potency is read from the fitted curve at half-maximal effect; nearly all actives have a fitted effect of over 40% in size
Target sequence (Q9NUW8 whole entry, looked up): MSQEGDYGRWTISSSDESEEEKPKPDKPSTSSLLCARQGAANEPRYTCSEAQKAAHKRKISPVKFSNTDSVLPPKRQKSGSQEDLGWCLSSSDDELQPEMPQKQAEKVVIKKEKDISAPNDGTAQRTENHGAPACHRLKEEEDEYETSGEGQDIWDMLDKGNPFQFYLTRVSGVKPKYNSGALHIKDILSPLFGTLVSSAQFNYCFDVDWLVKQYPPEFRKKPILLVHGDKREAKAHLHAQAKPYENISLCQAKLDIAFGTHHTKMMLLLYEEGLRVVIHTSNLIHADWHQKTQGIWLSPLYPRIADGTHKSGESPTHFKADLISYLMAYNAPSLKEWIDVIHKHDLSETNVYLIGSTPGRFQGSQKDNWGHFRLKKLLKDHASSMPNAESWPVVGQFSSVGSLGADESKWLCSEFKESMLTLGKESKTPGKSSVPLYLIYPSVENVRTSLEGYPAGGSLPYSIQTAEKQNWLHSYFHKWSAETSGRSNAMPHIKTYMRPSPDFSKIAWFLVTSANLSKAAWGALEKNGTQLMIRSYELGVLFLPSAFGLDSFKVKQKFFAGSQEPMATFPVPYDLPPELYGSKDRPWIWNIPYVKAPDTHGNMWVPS
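Tdp1 1 nM final; 15 min RT w/ cpd; substrate 15 nM, 5 min; beads 10 ug/ml, 10 min; AlphaScreen read. Neg ctrl: no enzyme.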
IL-1B inflam inh: inflammasome signaling inhibition, IL-1 beta readout | THP-1 LPS/ATP IL-1B secretion, AlphaLISA, 16 h; active compounds read low | activity change, % at 57.5 µM | 360,000 tested, 4.7% active; in the data active = activity change below about -50%; inconclusive = mostly about -30% to -49%
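THP-1 cells pretreated 1 hr with compounds (up to 57.5 uM final), then stimulated with LPS (250 ng/mL final) plus ATP (1.25 mM final); secreted IL-1B measured by AlphaLISA after 16 hr, decreased signal indicating inhibition.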
DT40 TDP1 no CPT: qHTS for Inhibitors of human tyrosyl-DNA phosphodiesterase 1 (TDP1): qHTS in cells in absence of CPT; DT40 Tdp1-/- hTDP1 cells, no CPT, ATP luminescence, 48 h; 420,000 tested, 15% active; Potency, µM (highest dose often 46.2 µM), for the others: top-dose activity change, negative = growth inhibition, hits mostly inhibitors; also: potency is read from the fitted curve at half-maximal effect; nearly all actives have a fitted effect of over 55% in size
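Growth of hTDP1-complemented DT40 Tdp1-knockout cells is measured by ATP luminescence after at least 48 hr compound exposure at 37 °C, with DMSO substituting for the 20 nM CPT used in the parallel screen.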
Giardia killer: Giardia lamblia killing. Giardia lamblia trophozoite viability. activity change, % at 7.66 µM, hits read low. 340,000 tested, 0.15% active. AID 540267; in the data active = activity change below about -80%; inconclusive = between about -30% and that limit;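 also: parasites exposed to compound for two days anaerobically before the ATP read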
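Media and compound were dispensed first, then trophozoites at 100 cells/well; plates sat 48 hrs at 37 deg C without oxygen before ATP luminescence reagent was added and read after 15-30 min at room temperature.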
* marks the source's active call; other numbers are inactive results; u = inconclusive; x = no result shown; [ ] = remark or other dose. Unless noted, calls follow the shape of the dose curve; as a rule, active = well fitted curve in the direction sought with a large enough effect; inconclusive = small, poorly fitted or top-dose-only effect, or another doubt; inactive = no such curve, though single readings can be large; an effect the other way counts as inactive or inconclusive. % is scaled to controls: 0 for no effect and ±100 for the full control effect.

SMILES	TDP1 cell CPT	ELG1 DNA repair	TDP1 block	IL-1B inflam inh	DT40 TDP1 no CPT	Giardia killer
COc1cc(C#Cc2c(-c3cncn3C)n(C)c3ccc(-c4ccc5cc[nH]c5c4)cc23)cc(OC)c1	18.4µM*	u	4.3%	-16.5	u	-7.0
CC(C)(C)C(=O)N1CCN(c2nc3c(F)cccc3s2)CC1	16.4µM*	x	2.6%	x	16.4µM*	x
Cc1cccc(Nc2cc(=O)n(C)c(=O)[nH]2)c1	-23.5%	-7.8%	8.4%	54.9	-18.7%	8.2
CCCc1cc2c(cc1N(C)S(=O)(=O)c1ccccc1)OCO2	3.66µM*	x	x	-18.5	3.66µM*	-29.8
COc1cc(C(=O)NCC(c2ccco2)N2CCc3ccccc32)cc(OC)c1OC (centres undefined)	u	u	4.0%[0.505 µM]	-0.5	9.2µM*	42.4
O=[N+]([O-])C(=C1Nc2ccccc2N1)/C(Cl)=C(/Cl)Br	u	14.5%	7.9%	-19.0	u	13.8
CCOc1ccccc1C1CC(=O)Nc2cc(C)c(C)cc21 (centres undefined)	2.59µM*	-9.0%	x	57.5	4.11µM*	21.9
CC1CCCN(C(=O)CSc2nnc3n(C4CCCC4)c(=O)c4ccccc4n23)C1 (centres undefined)	23.1µM*	9.2µM*	-3.1%	-2.3	16.4µM*	4.7
CCOC(=O)N1CCN(c2nc(CN3CCCCC3CCO)nc3c(C)cccc23)CC1 (centres undefined)	6.3%	x	x	x	-16.5%	x
COc1ccc(/C=C/C(=O)OCC(=O)NCCc2ccccc2)c(OC)c1	u	u	0.6%	4.8	20.6µM*	-13.9
CN(C)c1ccc(NC(=O)Nc2csc3ccccc23)cc1	-2.6%	u	12.3%	-0.1	-26.1%	-2.9
COc1ccc(CCNC(=O)Cn2cc(C(F)(F)F)cc(Cl)c2=O)cc1	-8.9%	0.5%	0.0%	3.3	-24.0%	19.0
Cc1ccc(S(=O)(=O)Cc2ccc(C(=O)N3CCN(c4ccc(F)cc4)CC3)o2)cc1	u	23.1µM*	5.2%	-10.7	u	20.7
CCN(Cc1ccncc1)Cc1ccc2c(c1)CN(C(=O)c1ccccc1)CCO2	5.7%[9.04 µM]	x	x	x	-15.5%	x
CC1(C)CC(C#N)(N2CCOCC2)CCO1 (centres undefined)	2.91µM*	x	-4.1%	15.5	u	2.6
COCCNC(=O)c1ccc2c(=O)n(CCOC)c(SCC(=O)c3c[nH]c4ccccc34)nc2c1	23.1µM*	x	-2.6%	x	13µM*	x
Cc1nn(Cc2ccc(Cl)cc2)c(C)c1NC(=O)c1noc2c1CCc1ccccc1-2	13µM*	u	6.4%	0.0	13µM*	18.0
Cc1ccc(OCc2cc(C(=O)N(C)Cc3cnn(-c4ccccc4C)c3)no2)cn1	11.6µM*	u	3.5%	-9.0	18.4µM*	-4.9
CCCOc1ccc(N2C(=O)CC(N(Cc3ccc(OC)cc3)C(=S)Nc3ccccc3)C2=O)cc1 (centres undefined)	-29.0%	u	1.4%	-29.6	u	18.9
O=C(Nc1ccc(Cl)cn1)c1cccc2c(Br)cccc12	u	u	x	57.9	14.6µM*	-18.0
CC(C)(C)c1ccc(C(=O)N2CCC2(C)C(=O)Nc2ccc3nc[nH]c3c2)cc1 (centres undefined)	14.6µM*	x	x	-17.7	18.4µM*	x
CNC(=O)C(=O)Nc1cc2c3c(c1)CCN3C(=O)CC2	-13.2%	u	2.1%	-10.0	30.1%	-10.6
CCOc1ccc(Nc2cc(Nc3ccccc3OCC)nc(C=C(C#N)C#N)n2)cc1	6.5%	2.1%	7.7%	24.2	-1.1%	-0.3
COC(=O)c1ccc2c(=O)[nH]c(COC(=O)c3c(-c4ccccc4Cl)noc3C)nc2c1	-15.3%	u	x	24.4	-20.3%	-16.6
[O-][n+]1c2ccccc2cc2ccccc21	u	-6.1%	-2.5%	-12.1	9.2µM*	-9.7
SMILES	TDP1 cell CPT	ELG1 DNA repair	TDP1 block	IL-1B inflam inh	DT40 TDP1 no CPT	Giardia killer
C=CCc1cccc(/C=N/NC(=O)CCC(=O)Nc2ccc(C)cc2)c1O	14.6µM*	-31.8%	2.7%	59.6	10.3µM*	5.0
CN(C)C(=O)c1cccc(-c2cnc3c(NC=O)cc(-c4ccccc4Cl)cn23)c1	2.59µM*	x	x	-53.3*	5.17µM*	x
O=C(c1ccc([N+](=O)[O-])cc1)N1CCSC1c1ccc(Cl)cc1 (centres undefined)	0.0%	0.2%	10.5%	3.3	-22.3%	-11.3
Cn1cc(S(=O)(=O)N2CCCC2)cc1C(=O)Nc1ccc(C(F)(F)F)cc1	29.1µM*	x	x	x	u	x
Cc1cc(C)cc(NC(=O)CC(C)n2nc(C)cc2C)c1 (centres undefined)	20.6µM*	x	7.1%	x	u	x
CN(CCCn1cnc2c(OCc3ccccc3)ncnc21)Cc1ccco1	-22.2%	x	x	-15.3	-14.0%	x
O=c1[nH]nc(SCCS(=O)(=O)c2ccc(F)cc2)n1-c1ccc2c(c1)OCCO2	u	19.9%	3.8%	-91.8*	16.4µM*	-20.0
COc1ccc(NC(=O)Nc2ccon2)cc1OC	1.4%	-1.2%	2.1%	-2.7	24.9%	6.9
